In PubChem BioAssay AID434989 (The Scripps Research Institute Molecular Screening Center, 2010):
Among all 330,000 compounds or so, about 1,400 (0.42%) were called active.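 Rule for the calls: active = inhibition above its plate's threshold, mean inhibition of all tested compounds on the plate plus 3 SD (cut at about 37% in these data); inactive = the rest.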 Only a selection was taken, and actives are over-represented in it overall.

molecular target: Orexin/Hypocretin receptor type 1 (Homo sapiens) (UniProt O43613); experiment: blockers of orexin-A calcium signaling via HCRTR1 – fluorescence, CHO/OX1R cells, Fluo-8 calcium, primary screen (AID 434989); conditions: Fluo-8 calcium fluorescence, at 5 µM, active compounds read high;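 note: 0% = orexin A challenge wells and 100% = SB-334867-A antagonist wells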
Sequence (O43613 whole entry, looked up): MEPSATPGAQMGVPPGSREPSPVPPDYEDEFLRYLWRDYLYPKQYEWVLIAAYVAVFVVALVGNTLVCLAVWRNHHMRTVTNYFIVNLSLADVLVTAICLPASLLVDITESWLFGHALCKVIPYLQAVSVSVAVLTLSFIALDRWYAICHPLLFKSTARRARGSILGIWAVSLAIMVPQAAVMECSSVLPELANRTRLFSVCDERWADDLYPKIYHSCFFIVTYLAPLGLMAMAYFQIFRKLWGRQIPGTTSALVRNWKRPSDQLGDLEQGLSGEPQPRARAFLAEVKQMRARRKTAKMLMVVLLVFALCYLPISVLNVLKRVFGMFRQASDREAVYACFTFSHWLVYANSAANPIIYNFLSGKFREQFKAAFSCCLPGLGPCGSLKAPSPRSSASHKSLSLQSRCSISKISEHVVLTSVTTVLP

SMILES | inhibition
CN(c1ccccc1)c1ccc(/C=c2\s/c(=C(/C#N)C(=O)C(C)(C)C)n(Cc3ccco3)c2=O)cc1 | 42% (active)
CCCCCCCCCCOC(=O)Cn1c(COc2ccc(C)cc2)[n+](C)c2ccccc21 | 51.1% (active)
CC(=O)c1c(C)[nH]c(C(=O)COC(=O)c2cccc(S(=O)(=O)N(C)c3ccccc3)c2)c1C | 63.5% (active)
CCN(CC)c1ccc(/C=N/NC(=O)c2cnccn2)c(O)c1 | 48.7% (active)
O=C(COC(=O)COc1cccc(F)c1)NCC1CCCCC1 | -16.8% (inactive)
CCCCCCCCCCOC(=O)Cn1c(COc2cccc(OC)c2)[n+](C)c2ccccc21 | 41.4% (active)
O=C(CNC(=O)c1ccccc1)Oc1ccc([N+](=O)[O-])cc1 | -4.15% (inactive)
CCN(CC(=O)Nc1ccccc1OC)C(=O)CC1CC2CCC1C2 (stereo not drawn) | -19.5% (inactive)
O=C(CC(O)(C(F)(F)F)C(F)(F)F)Nc1ccc(Cl)c(Cl)c1 | 62.6% (active)
COc1ccc(C)cc1S(=O)(=O)N1CCN(S(=O)(=O)c2cc(C(=O)O)ccc2C)CC1 | -8.92% (inactive)
Cc1ccc(O)c(NC(=O)COc2cc(C)ccc2C)c1 | 2.38% (inactive)
CCN(CC)S(=O)(=O)c1ccc(N(C)Cc2ccc(C(F)(F)F)cc2)nc1 | 29.3% (inactive)
Cc1ccc(NC(=O)OCc2cncs2)cc1 | -7.33% (inactive)
O=C1/C(=C\c2ccsc2)NC(=S)N1c1ccccc1 | -19.5% (inactive)
C=CCOc1cccc(C2C(C(=O)c3ccc(C)o3)=C(O)C(=O)N2c2nnc(C)s2)c1 (stereo not drawn) | 51% (active)
CC(C#N)OC(=O)c1cccnc1SCC(=O)Nc1ccc2c(c1)OCO2 (stereo not drawn) | -1.89% (inactive)
Oc1cccc(/C=N/Nc2ccc(Cl)nn2)c1O | -18.9% (inactive)
Cc1ccc(S(=O)(=O)N2[C@@H](c3cccc(Cl)c3)C(C(=O)O)=CC[C@H]2c2ccc(Cl)c(Cl)c2)cc1 | 42% (inactive)
C#CCOCCOCCOCCNc1nc(N2CCN(C(=O)[C@H](CO)n3cc([C@@H](N)C(C)C)nn3)CC2)nc(N2CCN(C(=O)[C@H](CCC(=O)O)n3cc([C@@H](N)[C@H](C)CC)nn3)CC2)n1 | 0.47% (inactive)
CC[C@]12c3[nH]c4ccc(OC)cc4c3CCN1C(=O)C(CC(=O)NCCN1CCOCC1)C[C@@H]2C(=O)N1CCN(C(=O)C2CC2)CC1 (stereo partly drawn) | -6.98% (inactive)
O=C(CN1C(=O)NC2(CCCCCC2)C1=O)NCc1ccc(F)cc1 | -10.3% (inactive)

SMILES | inhibition
CCOC(=O)Cn1c(=O)oc2cc(S(=O)(=O)N(C)Cc3ccco3)ccc21 | -12% (inactive)
NCCN1CCN2C(=O)CN(C(=O)c3ccccc3)CC12 (stereo not drawn) | 3.19% (inactive)
CC(C)N(C(=O)[C@H]1C[C@H](CC(=O)NC(C)(C)C)C(=O)N2CCc3c([nH]c4ccc(Cl)cc34)[C@]12C)C(C)C | -33.8% (inactive)
CN(C(=O)c1cccc(NC(=O)Cc2cccc([N+](=O)[O-])c2)c1)C1CCCCC1 | -12.3% (inactive)
O=C(CCCOc1ccccc1)NNC(=O)c1ccc(Cl)cc1 | -15.2% (inactive)
Cn1c(N)c(C(=O)COC(=O)c2cnc(Cl)c(Cl)c2)c(=O)n(C)c1=O | -7.14% (inactive)
COc1ccc(NC(=O)C2CCCN(S(=O)(=O)c3cccc4cccnc34)C2)cc1 (stereo not drawn) | -34.5% (inactive)
O=C1C=C(c2ccc(Cl)cc2)C(=O)N1Nc1ccccc1 | 53.2% (active)
CC(C)(C)OC(=O)C[C@@H]1C/C=C\C[C@@H](CC(=O)N(CCO)Cc2ccccc2)C(=O)N[C@H](Cc2ccccc2)COC1=O | -33.6% (inactive)
C=CCC[C@H](Cc1ccc(F)cc1)C(=O)OC[C@H](C)NC(=O)[C@H](CC=C)CC(=O)N(CCO)Cc1ccccc1 | 6.31% (inactive)
O=C(C[C@H]1C/C=C\C[C@@H](NC(=O)OCC2c3ccccc3-c3ccccc32)C(=O)O[C@@H](c2ccccc2)CNC1=O)N[C@H](CO)Cc1ccccc1 | -18.2% (inactive)
CCC(C(=O)Nc1ccc2c(c1)OCCO2)c1ccccc1 (stereo not drawn) | 3.71% (inactive)
CCOC(=O)CC1C(=O)NCCN1c1nc2c(C)cccn2c(=O)c1/C=C1\SC(=S)N(C(C)CC)C1=O (stereo not drawn) | 78.6% (active)
Nc1ncnc2c1ncn2[C@@H]1O[C@H](CNCc2cccn2-c2nccs2)[C@@H](O)[C@H]1O | -6.54% (inactive)
Cc1cc(N2CCCC2=O)cc(C)c1S(N)(=O)=O | 44.7% (active)
COc1cccc(-c2sc3ccc(OC)cc3c2-c2ccc(OCCN3CCCCC3)cc2)c1 | 29.6% (inactive)
CCN1C[C@@H]2[C@@H]3C(=O)N(Cc4ccccc4)C(=O)[C@@H]3[C@](Cc3ccccc3)(C(=O)OC)N2C1=NC1CCCCC1 | -11.5% (inactive)
COc1ccc(S(=O)(=O)Nc2cccc3c2O[C@H](CN(C)S(=O)(=O)c2ccc(OC)cc2)[C@@H](C)CN([C@H](C)CO)C3=O)cc1 | -20.8% (inactive)
CC(=O)N/C(=C/c1ccc(Cl)cc1)C(=O)NCCc1c[nH]c2ccccc12 | -8.41% (inactive)
Cc1ccccc1S(=O)(=O)N1[C@@H](c2cccc(Cl)c2)C(C(=O)O)=CC[C@H]1c1ccc(Cl)cc1 | 52.1% (active)
CCN(CC)S(=O)(=O)c1ccc(N2CCCC2)c(NC(=O)c2ccc([N+](=O)[O-])o2)c1 | 25.1% (inactive)

SMILES | inhibition
Cc1cc(N2C(=O)C(O)=C(C(=O)c3ccc(C)o3)C2c2ccc(OCc3ccccc3)cc2)no1 (stereo not drawn) | -19.8% (inactive)
O=C1C=CN2CCCC2CC1 (stereo not drawn) | -11.6% (inactive)
CC1=C/C(=N\OS(=O)(=O)c2ccccc2)C=CC1=O | 50.8% (active)
C=CCn1c(SCC(=O)NCc2ccccc2)nnc1-c1cc(Br)ccc1O | -7.43% (inactive)
Cc1c(CN2CC[C@@H](N3CCN(c4ccccn4)CC3)[C@H](O)C2)[nH]c2ccc(F)cc12 | -18.8% (inactive)
COc1ccc(S(=O)(=O)N2CCCCCC2)cc1NC(=O)Cc1ccc(OC)c(OC)c1 | -23.5% (inactive)
Cc1cccc(OCC(=O)OCC(=O)Nc2ccc(Cl)cn2)c1 | -10.8% (inactive)
OC(CNCCc1ccc(Cl)cc1Cl)COc1ccccc1 (stereo not drawn) | -12.8% (inactive)
O=C(COC(=O)c1ccc(F)c(S(=O)(=O)N2CCOCC2)c1)NCc1ccc2c(c1)OCO2 | 4.89% (inactive)
C=CC[C@H](CC(=O)NCCO)C(=O)N[C@@H](COC(=O)[C@@H](CC=C)Cc1ccc(F)cc1)Cc1c[nH]c2ccccc12 | -17.6% (inactive)
C[C@]12c3[nH]c4ccc(Cl)cc4c3CCN1C(=O)[C@@H](CC(=O)NCCCn1ccnc1)C[C@@H]2C(=O)N1CCOCC1 | -3.04% (inactive)
Cc1cc(C)nc(NC(=O)Nc2ccccc2C(F)(F)F)n1 | -30.4% (inactive)
Cc1cc(-c2ccc(C)c(S(=O)(=O)Nc3ccc(S(N)(=O)=O)cc3)c2)on1 | 15.6% (inactive)
O=C(/C=C/c1ccc(Cl)c([N+](=O)[O-])c1)c1ccc(O)cc1 | -19.1% (inactive)
Cc1cc(OCCCC(=O)NCCN2C(=O)S/C(=C\c3cccnc3)C2=O)ccc1Cl | 94.3% (active)
O=C(Nc1nccs1)C1CCCN1S(=O)(=O)c1cccc2cccnc12 (stereo not drawn) | -11.2% (inactive)
COc1cc(NC(=O)COC(=O)c2ccc([N+](=O)[O-])s2)cc(OC)c1OC | -20.3% (inactive)
COc1ccc(CNC(=O)C[C@H]2C[C@H](C(=O)N3CCOCC3)[C@@]3(C)c4[nH]c5cc(CCC(=O)N(C)C)ccc5c4CCN3C2=O)cc1OC | -8.18% (inactive)
O=C(COC(=O)/C=C/c1cccc(Cl)c1)NCc1cccs1 | -21.7% (inactive)
CN(C)C(=O)CCc1ccc2c3c([nH]c2c1)[C@]1(C)[C@@H](C(=O)N2CCOCC2)C[C@H](CC(=O)NCCc2ccccn2)C(=O)N1CC3 | -9.61% (inactive)
COc1ccc(Nc2ccc([N+](=O)[O-])cn2)cn1 | -22.9% (inactive)

SMILES | inhibition
O=C(CNC(=O)c1cccnc1)N/N=C/c1cccnc1 | 1.04% (inactive)
CCN1/C(=C\c2ccc3ccccc3[n+]2CC)Sc2cc(C)ccc21 | 54.6% (active)
COc1ccc(CNC(=O)COC(=O)C(CCSC)N2C(=O)c3ccccc3C2=O)cc1 (stereo not drawn) | -29.7% (inactive)
O=C(CN1C(=O)NC2(CCCCC2)C1=O)NCCc1c[nH]c2ccccc12 | -22.5% (inactive)
CN(c1ccccc1)S(=O)(=O)c1cccc(NC(=O)Cc2c(F)cccc2Cl)c1 | 11.3% (inactive)
O=C1c2ccccc2C(=O)N1c1cccc2ccccc12 | -17% (inactive)
Cc1nn(-c2ccccc2)nc1C(=O)OCC(=O)N1CCCCC1C (stereo not drawn) | -14.9% (inactive)
O=[N+]([O-])/C=C/c1ccc2c(ccn2Cc2ccccc2)c1 | 53.8% (active)
COc1ccc(CN2C(CC(=O)Nc3cccnc3)c3ccc(C(F)(F)F)cc3S2(=O)=O)cc1 (stereo not drawn) | -16.2% (inactive)
O=C(N/N=C/c1sc(N2CCCCC2)nc1-c1cccs1)c1cccnc1 | 44.9% (active)
CCOC(=O)N1CCN(C(=O)C2CCN(S(=O)(=O)c3cc(Cl)ccc3OCC)CC2)CC1 | -21.5% (inactive)
Fc1ccc2cnc(-c3ccccc3)cc2c1 | -19.1% (inactive)
COc1cccc(OCc2cc(C(=O)N3CCN(C(=O)c4ccco4)CC3)no2)c1 | -6.35% (inactive)
COc1ccccc1NC(=O)CCCc1c[nH]c2ccccc12 | -3.22% (inactive)
O=C(Nc1cc(S(=O)(=O)N2CCOCC2)ccc1N1CCOCC1)c1c(F)cccc1Cl | -20% (inactive)
COc1cccc(C(=O)NC(=O)Nc2nc(C)cc(C(F)(F)F)n2)c1 | 43.9% (active)
Cc1ccc(NC(=O)COc2ccc(-n3ccnc3)cc2)cc1Cl | 49.1% (active)
O=c1c2ccccc2nc2n1C(CSCc1cccc(C(F)(F)F)c1)CS2 (stereo not drawn) | 45.5% (active)
Cc1noc(C)c1NC(=O)Nc1cccc2c1O[C@H](CN(C)C(=O)Nc1ccccc1)[C@@H](C)CN([C@H](C)CO)C2=O | 1.33% (inactive)
CC[C@@H](C)[C@@H]1CN([C@@H](C)CN2CCC[C@H]2CN2C(N)=NC[C@H]2C(C)C)C(=N)N1CCc1ccc(Cl)c(Cl)c1 | -14.1% (inactive)
